Where “and” joins values, the source holds several entries; their conditions need not be identical. Identical values can stand only once. Results filed as inconclusive are left out. Calls of active or inactive are those of the source. Unless noted, calls come from the whole dose curve; as a rule, active = well fitted curve in the direction sought with a large enough effect in the repeat runs; inconclusive = weak or mixed curves; inactive = no such curve, though single readings can be large; an effect the other way counts as inactive or inconclusive.
Assays:
[1] = Human pregnane X receptor (PXR) small molecule agonists, qHTS cell viability counter screen (AID 1346977); note: nearly all actives have a fitted effect of over 50% in size; note: potency is the fitted concentration of half-maximal effect
Method in brief: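 PXR-Luc HepG2 cells in medium with 5% charcoal-stripped FBS were pre-incubated 5hr, then exposed to compounds for 24hr at 37C. Viability was read in the same wells by CellTiter-Fluor fluorescence, reagent added after 23hr with a 1hr incubation.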

[2] = Caspase-3/7 induction in HepG2 cells by small molecules, qHTS assay (AID 1346978); note: nearly all actives have a fitted effect of over 15% in size
Method in brief: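 Wild-type HepG2 cells (2,000/well) were settled 5 h at 37 C, 5% CO2, then exposed to compounds in DMSO for 17 h. Caspase-3/7 activity was read by luminescence 30 min after adding Caspase-Glo 3/7 reagent at room temperature.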

[3] = Caspase-3/7 induction in CHO-K1 cells by small molecules, qHTS cell viability counter screen (AID 1346979); note: nearly all actives have a fitted effect of over 35% in size; note: potency is the fitted concentration of half-maximal effect
Method in brief: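 Wild-type CHO-K1 cells were seeded at 1,500 per well, rested 5hr at 37 C, then exposed to compounds in DMSO. After 16hr, CellTiter-Fluor reagent was added and fluorescence read 1hr later as the viability measure.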

[4] = Caspase-3/7 induction in CHO-K1 cells by small molecules, qHTS assay (AID 1346980); note: nearly all actives have a fitted effect of over 15% in size
Method in brief: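 Wild-type cells were seeded at 1,500 per well and settled 5 hr at 37 C, 5% CO2, then exposed to DMSO-dissolved compounds for 17 hr. Caspase-Glo 3/7 reagent was added, and luminescence was read after 30min at room temperature.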

[5] = Caspase-3/7 induction in HepG2 cells by small molecules, qHTS cell viability counter screen (AID 1346981); note: nearly all actives have a fitted effect of over 30% in size; note: potency is the fitted concentration of half-maximal effect
Method in brief: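 Viability determined by CellTiter-Fluor fluorescence in HepG2 wells also used for the luminescent Caspase-Glo 3/7 read. Compounds were present for 16 hr at 37 C, 5% CO2 before reagent addition.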

[6] = biological target: Nuclear receptor subfamily 1 group I member 2 (Homo sapiens) (UniProt O75469); assay: Human pregnane X receptor (PXR) small molecule agonists, qHTS assay (AID 1346982); note: nearly all actives have a fitted effect of over 35% in size; note: potency is the fitted concentration of half-maximal effect
Method in brief: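 Compound-induced hPXR transactivation of a CYP3A4 luciferase reporter was scored in HepG2 PXR-Luc cells over 24 hr at 37 C, 5% CO2, by luminescence.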

[7] = biological target: Acetylcholinesterase (Homo sapiens) (UniProt P22303); assay: Acetylcholinesterase (AChE) small molecule antagonists: colormetric cell-based qHTS assay (AID 1347395; calls by dose curve; note: nearly all actives have a fitted effect of over 30% in size)
Method in brief: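 SH-SY5Y cells, plated overnight at 37 C, were exposed to compounds for 30 min at 37 C and 5% CO2. Acetylthiocholine plus DTNB was then added, and thiocholine from endogenous AChE was quantified colorimetrically after 90 min at 37 C.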

[8] = biological target: Acetylcholinesterase (Homo sapiens) (UniProt P22303); assay: Acetylcholinesterase (AChE) small molecule antagonists: enzyme-based qHTS assay (AID 1347397; calls by dose curve; note: nearly all actives have a fitted effect of over 55% in size); settings: Potency: AChE enzyme activity inhibition; outcome: AChE enzyme activity inhibition
Method in brief: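 Human recombinant acetylcholinesterase; substrate acetylthiocholine; thiocholine quantified with DTNB (colorimetric). Compound preincubation 30 min RT; reaction 10 min RT.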

[9] = biological target: Acetylcholinesterase (Homo sapiens) (UniProt P22303); assay: Acetylcholinesterase (AChE) small molecule antagonists: fluorescence cell-based qHTS assay (AID 1347398; calls by dose curve; note: nearly all actives have a fitted effect of over 50% in size; note: potency is the fitted concentration of half-maximal effect); settings: Potency: AChE activity; outcome: AChE activity
Method in brief: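 Thiocholine generated from acetylthiocholine by SH-SY5Y cell AChE is detected with Thiolite Green (Ex/Em 490/520 nm) after 40 min at room temperature, following 30 min compound pretreatment at 37 C.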

[10] = biological target: Acetylcholinesterase (Homo sapiens) (UniProt P22303); assay: Acetylcholinesterase (AChE) small molecule antagonists: enzyme-based qHTS assay with human liver microsomes (AID 1347399; calls by dose curve; note: nearly all actives have a fitted effect of over 60% in size); settings: Potency: qHTS inhibition; outcome: qHTS inhibition
Method in brief: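 Recombinant human AChE (50 mU/mL in the enzyme mix) and human liver microsomes (0.25 mg/mL final) were preincubated with compound and NADPH (0.25 mg/mL final) for 30 min at 37 C. Acetylthiocholine/DTNB was then added; thiocholine was read colorimetrically after 10 min at room temperature.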

[11] = biological target: Cytochrome P450 2D6 (Homo sapiens) (UniProt P10635); assay: Cytochrome P450 Family 2 Subfamily D Member 6 (CYP2D6) small molecule antagonists: luciferase reporter qHTS assay (AID 1671196); note: nearly all actives have a fitted effect of over 50% in size; note: potency is the fitted concentration of half-maximal effect
Method in brief: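 Each well received CYP2D6 with its proluciferin substrate and chemical, sat 10 min, then got NADPH regeneration solution for 1 h at room temperature. Luminescence in RLU served as the activity measure.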

[12] = biological target: Cytochrome P450 2C19 (Homo sapiens) (UniProt P33261); assay: Cytochrome P450 Family 2 Subfamily C Member 19 (CYP2C19) small molecule antagonists: luciferase reporter qHTS assay (AID 1671197); note: nearly all actives have a fitted effect of over 65% in size; note: potency is the fitted concentration of half-maximal effect
Method in brief: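 Compounds were tested on CYP2C19 activity via proluciferin conversion to luciferin. The 37C, 1 h reaction followed NADPH addition; detection reagent stopped it.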

[13] = biological target: Cytochrome P450 2C9 (Homo sapiens) (UniProt P11712); assay: Cytochrome P450 Family 2 Subfamily C Member 9 (CYP2C9) small molecule antagonists: luciferase reporter qHTS assay (AID 1671198); note: nearly all actives have a fitted effect of over 50% in size; note: potency is the fitted concentration of half-maximal effect
Method in brief: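 CYP2C9 activity was measured with a P450-Glo proluciferin substrate. Enzyme–substrate mix was held with compound for 10 min at room temperature, then NADPH regeneration solution was added for 1 h at 37C. Luciferin product was read as luminescence.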

[14] = biological target: Voltage-gated inwardly rectifying potassium channel KCNH2 (Homo sapiens) (UniProt Q12809); assay: Human Ether-a-go-go-Related Gene (hERG) channel small molecule antagonists: fluorescence cell-based qHTS assay (AID 1671200); note: nearly all actives have a fitted effect of over 50% in size; note: potency is the fitted concentration of half-maximal effect
Method in brief: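 U2OS cells expressing the channel were plated at 1000 cells/well, incubated overnight at 37 C, then loaded with FluxOR II thallium-sensitive dye for 1 h at room temperature in the dark, with a further 10 min at room temperature before stimulation.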

[15] = biological target: Cytochrome P450 3A4 (Homo sapiens) (UniProt P08684); assay: Cytochrome P450 Family 3 Subfamily A Member 4 (CYP3A4) small molecule antagonists: luciferase reporter qHTS assay (AID 1671201); note: nearly all actives have a fitted effect of over 50% in size; note: potency is the fitted concentration of half-maximal effect
Method in brief: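 P450-Glo CYP3A4 system with proluciferin substrate; compounds preincubated 10 min RT with enzyme-substrate mix, then NADPH regeneration added for 1 h RT. Detection reagent 20 min, luminescence read as relative luminescence units.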

[16] = biological target: Cytochrome P450 1A2 (Homo sapiens) (UniProt P05177); assay: Cytochrome P450 Family 1 Subfamily A Member 2 (CYP1A2) small molecule antagonists: luciferase reporter qHTS assay (AID 1671199)
Method in brief: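 Enzymatic CYP1A2 assay, human, luminescent: 10 min compound–enzyme–substrate preincubation, 1 h NADPH-dependent turnover, 20 min detection step, room temperature throughout. Reduced light indicates lower CYP1A2 activity.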

[17] = biological target: Nuclear receptor subfamily 1 group I member 2 (Rattus norvegicus) (UniProt Q9R1A7); assay: Rat pregnane X receptor (rPXR) activation by small molecules, qHTS assay (AID 1346983); settings: rPXR luciferase reporter cells, One-Glo luminescence, 24 h; active compounds read high; note: nearly all actives have a fitted effect of over 20% in size
Method in brief: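 Cell-based rPXR luciferase reporter assay, 2,000 cells per well, rested 5hr at 37 C before compound addition in DMSO, then 24 hr at 37 C. One-Glo reagent was added and luminescence read after 30 min at room temperature.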

[18] = biological target: Nuclear receptor subfamily 1 group I member 2 (Homo sapiens) (UniProt O75469); assay: CYP3A4 induction through human pregnane X receptor (PXR) by small molecules, qHTS assay (AID 1346984); note: nearly all actives have a fitted effect of over 40% in size
Method in brief: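 Readings come from a luciferase reporter: DPX-2 cells, which are HepG2 cotransfected with PXR and a CYP3A4-promoter construct, were exposed to test compounds for 24 h at 37C before One-Glo detection.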

[19] = biological target: Nuclear receptor subfamily 1 group I member 2 (Homo sapiens) (UniProt O75469); assay: Human pregnane X receptor (PXR) activation by small molecules, qHTS assay (AID 1346985); note: nearly all actives have a fitted effect of over 40% in size
Method in brief: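 DPX-2 cells (HepG2 co-transfected with a PXR response element and a CYP3A4-promoter luciferase construct) were seeded at 2,000 per well, rested 5 hr at 37C, then exposed to DMSO-dissolved compounds for 24 hr. Activation was read as luciferase luminescence.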
% is set by controls: 0 for no effect and ±100 for the full control effect.

Cytochrome P450 2D6 (Homo sapiens), sequence (P10635 whole entry, looked up): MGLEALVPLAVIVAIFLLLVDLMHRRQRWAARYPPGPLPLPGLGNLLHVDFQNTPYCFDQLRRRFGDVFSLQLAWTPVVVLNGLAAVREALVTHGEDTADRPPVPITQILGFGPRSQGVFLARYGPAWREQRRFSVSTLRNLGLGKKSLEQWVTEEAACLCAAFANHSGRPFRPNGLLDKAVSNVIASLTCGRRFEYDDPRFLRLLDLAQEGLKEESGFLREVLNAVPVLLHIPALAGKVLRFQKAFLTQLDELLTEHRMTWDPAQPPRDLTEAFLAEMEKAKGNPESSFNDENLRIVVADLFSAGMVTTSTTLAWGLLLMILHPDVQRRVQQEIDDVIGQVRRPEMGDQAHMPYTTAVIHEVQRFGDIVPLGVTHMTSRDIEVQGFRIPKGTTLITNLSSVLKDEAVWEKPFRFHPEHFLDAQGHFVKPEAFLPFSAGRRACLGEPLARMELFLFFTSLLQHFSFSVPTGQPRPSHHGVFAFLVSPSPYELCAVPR
Cytochrome P450 3A4 (Homo sapiens), sequence (P08684 whole entry, looked up): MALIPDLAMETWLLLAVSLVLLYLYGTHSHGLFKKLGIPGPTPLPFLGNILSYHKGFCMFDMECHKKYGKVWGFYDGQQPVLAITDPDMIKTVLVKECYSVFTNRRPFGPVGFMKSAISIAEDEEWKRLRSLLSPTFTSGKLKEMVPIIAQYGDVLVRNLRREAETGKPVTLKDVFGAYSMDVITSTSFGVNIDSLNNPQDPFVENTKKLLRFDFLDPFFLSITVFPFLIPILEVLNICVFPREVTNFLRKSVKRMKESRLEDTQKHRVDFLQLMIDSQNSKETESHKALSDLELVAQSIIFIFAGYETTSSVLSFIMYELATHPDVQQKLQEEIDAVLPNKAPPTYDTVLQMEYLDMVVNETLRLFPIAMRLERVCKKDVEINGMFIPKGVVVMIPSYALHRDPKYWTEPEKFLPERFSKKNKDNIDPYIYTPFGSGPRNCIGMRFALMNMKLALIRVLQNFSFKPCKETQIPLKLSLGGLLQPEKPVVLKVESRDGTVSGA
Cytochrome P450 2C9 (Homo sapiens), sequence (P11712 whole entry, looked up): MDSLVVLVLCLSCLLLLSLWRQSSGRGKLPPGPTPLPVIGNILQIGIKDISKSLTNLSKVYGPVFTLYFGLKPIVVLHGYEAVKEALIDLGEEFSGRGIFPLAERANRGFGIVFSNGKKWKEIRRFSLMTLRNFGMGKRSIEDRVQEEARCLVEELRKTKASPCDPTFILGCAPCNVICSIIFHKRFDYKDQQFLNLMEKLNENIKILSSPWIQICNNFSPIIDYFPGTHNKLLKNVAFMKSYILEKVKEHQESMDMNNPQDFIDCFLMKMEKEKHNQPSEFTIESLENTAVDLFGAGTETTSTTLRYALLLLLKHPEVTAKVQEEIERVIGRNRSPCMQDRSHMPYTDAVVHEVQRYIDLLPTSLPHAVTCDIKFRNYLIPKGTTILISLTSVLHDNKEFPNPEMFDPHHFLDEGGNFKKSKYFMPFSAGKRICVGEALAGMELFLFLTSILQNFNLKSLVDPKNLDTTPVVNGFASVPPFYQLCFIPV
Voltage-gated inwardly rectifying potassium channel KCNH2 (Homo sapiens), sequence (Q12809 whole entry, looked up): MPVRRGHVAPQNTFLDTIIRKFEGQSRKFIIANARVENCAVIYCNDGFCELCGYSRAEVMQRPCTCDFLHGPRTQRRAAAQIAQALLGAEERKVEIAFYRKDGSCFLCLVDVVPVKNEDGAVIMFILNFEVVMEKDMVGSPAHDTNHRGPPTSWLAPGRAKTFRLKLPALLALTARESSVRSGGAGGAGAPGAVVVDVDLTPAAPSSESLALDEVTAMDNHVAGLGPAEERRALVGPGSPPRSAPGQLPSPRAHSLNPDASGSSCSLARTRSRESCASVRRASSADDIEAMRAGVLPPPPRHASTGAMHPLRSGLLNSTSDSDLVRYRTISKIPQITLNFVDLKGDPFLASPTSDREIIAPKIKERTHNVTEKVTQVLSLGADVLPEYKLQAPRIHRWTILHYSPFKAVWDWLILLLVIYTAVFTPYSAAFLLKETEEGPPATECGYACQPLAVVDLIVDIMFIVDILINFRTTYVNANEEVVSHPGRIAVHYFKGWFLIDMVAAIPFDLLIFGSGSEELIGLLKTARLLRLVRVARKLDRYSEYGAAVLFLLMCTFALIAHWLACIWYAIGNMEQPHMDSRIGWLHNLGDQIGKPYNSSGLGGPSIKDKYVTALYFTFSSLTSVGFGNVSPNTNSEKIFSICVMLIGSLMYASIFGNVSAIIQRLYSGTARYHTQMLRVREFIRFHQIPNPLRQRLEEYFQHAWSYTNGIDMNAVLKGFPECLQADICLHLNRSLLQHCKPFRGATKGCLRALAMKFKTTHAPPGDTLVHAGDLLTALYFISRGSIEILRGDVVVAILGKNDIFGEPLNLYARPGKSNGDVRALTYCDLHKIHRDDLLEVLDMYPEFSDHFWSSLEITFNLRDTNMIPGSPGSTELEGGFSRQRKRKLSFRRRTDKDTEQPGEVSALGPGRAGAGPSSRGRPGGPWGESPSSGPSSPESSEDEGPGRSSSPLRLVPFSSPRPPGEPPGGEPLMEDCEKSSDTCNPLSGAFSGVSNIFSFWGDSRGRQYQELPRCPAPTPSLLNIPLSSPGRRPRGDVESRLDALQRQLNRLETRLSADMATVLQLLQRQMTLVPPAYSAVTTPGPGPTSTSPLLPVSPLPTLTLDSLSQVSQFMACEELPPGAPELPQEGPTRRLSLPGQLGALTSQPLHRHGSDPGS
Nuclear receptor subfamily 1 group I member 2 (Homo sapiens), sequence (O75469 whole entry, looked up): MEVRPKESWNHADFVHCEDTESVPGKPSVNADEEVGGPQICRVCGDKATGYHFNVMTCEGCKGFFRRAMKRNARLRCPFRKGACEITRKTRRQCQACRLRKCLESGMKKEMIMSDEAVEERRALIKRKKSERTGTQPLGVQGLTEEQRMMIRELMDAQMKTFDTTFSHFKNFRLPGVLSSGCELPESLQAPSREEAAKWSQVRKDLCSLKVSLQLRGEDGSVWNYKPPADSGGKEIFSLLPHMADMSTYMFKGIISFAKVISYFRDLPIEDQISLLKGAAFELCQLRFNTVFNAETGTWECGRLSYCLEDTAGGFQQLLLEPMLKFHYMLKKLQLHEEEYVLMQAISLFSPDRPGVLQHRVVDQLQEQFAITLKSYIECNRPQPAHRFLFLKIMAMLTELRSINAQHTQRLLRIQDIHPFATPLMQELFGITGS
Acetylcholinesterase (Homo sapiens), sequence (P22303 whole entry, looked up): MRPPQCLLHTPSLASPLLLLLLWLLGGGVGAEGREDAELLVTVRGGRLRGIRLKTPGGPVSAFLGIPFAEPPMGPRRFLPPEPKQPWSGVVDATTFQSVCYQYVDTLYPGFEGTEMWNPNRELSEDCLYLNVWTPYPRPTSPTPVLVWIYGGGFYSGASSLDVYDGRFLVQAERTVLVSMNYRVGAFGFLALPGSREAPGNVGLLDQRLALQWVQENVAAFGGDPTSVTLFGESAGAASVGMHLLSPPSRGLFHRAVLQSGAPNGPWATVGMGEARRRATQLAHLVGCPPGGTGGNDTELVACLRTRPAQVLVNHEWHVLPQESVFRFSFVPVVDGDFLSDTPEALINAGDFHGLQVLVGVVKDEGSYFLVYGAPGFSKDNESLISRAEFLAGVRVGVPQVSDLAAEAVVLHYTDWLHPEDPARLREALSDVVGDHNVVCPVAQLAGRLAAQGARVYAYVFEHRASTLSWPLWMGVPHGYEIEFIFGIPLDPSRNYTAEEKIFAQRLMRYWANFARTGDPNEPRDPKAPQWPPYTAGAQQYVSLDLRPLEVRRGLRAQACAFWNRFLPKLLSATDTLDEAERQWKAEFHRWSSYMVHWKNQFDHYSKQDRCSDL
Nuclear receptor subfamily 1 group I member 2 (Rattus norvegicus), sequence (Q9R1A7 whole entry, looked up): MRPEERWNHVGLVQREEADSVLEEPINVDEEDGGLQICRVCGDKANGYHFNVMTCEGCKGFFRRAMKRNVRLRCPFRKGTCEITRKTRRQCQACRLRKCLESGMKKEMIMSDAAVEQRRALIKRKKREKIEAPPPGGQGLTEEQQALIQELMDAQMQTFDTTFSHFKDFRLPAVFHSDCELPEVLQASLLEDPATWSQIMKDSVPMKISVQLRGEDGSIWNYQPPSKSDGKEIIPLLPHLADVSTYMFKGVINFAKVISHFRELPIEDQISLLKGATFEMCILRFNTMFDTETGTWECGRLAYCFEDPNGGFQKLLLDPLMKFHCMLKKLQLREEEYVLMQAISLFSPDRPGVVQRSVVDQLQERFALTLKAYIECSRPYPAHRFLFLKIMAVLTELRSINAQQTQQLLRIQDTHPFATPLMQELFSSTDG
Cytochrome P450 1A2 (Homo sapiens), sequence (P05177 whole entry, looked up): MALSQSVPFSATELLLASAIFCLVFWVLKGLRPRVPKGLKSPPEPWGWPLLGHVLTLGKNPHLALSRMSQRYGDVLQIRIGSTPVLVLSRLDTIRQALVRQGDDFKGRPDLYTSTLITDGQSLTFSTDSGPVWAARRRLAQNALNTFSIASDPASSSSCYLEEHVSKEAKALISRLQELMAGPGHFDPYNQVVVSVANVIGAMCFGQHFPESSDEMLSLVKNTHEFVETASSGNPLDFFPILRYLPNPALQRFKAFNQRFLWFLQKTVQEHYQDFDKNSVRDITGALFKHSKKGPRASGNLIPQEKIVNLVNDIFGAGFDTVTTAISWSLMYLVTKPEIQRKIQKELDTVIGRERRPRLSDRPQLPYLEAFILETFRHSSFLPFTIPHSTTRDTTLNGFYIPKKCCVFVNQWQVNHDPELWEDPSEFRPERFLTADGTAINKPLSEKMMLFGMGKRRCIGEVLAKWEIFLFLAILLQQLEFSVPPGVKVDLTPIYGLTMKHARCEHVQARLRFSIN

CCC(C)Cl (stereo not drawn)
inactive: Potency [1] | Potency [2] | Potency [3] | Potency [4] | Potency [5] | Potency [6] | Potency [7] | Potency [8] | Potency [9] | Potency [10] | Potency [11] | Potency [12] | Potency [13] | Potency [14] | Potency [15]

CCCCC#N
inactive: Potency [1] | Potency [2] | Potency [3] | Potency [4] | Potency [5] | Potency [6] | Potency [7] | Potency [8] | Potency [9] | Potency [10] | Potency [11] | Potency [13] | Potency [16] | Potency [14] | Potency [15]

CCC1CCC(=O)O1 (stereo not drawn)
inactive: Potency [1] | Potency [2] | Potency [3] | Potency [4] | Potency [5] | Potency [6] | Potency [7] | Potency [8] | Potency [9] | Potency [10] | Potency [11] | Potency [13] | Potency [14] | Potency [15]
active: Potency [12] 45.2 µM

CCOC(=O)NC(O)C(Cl)(Cl)Cl (stereo not drawn)
inactive: Potency [1] | Potency [2] | Potency [3] | Potency [4] | Potency [5] | Potency [6] | max activation [17] -1.22% | outcome [18] | Potency [19] | Potency [7] | Potency [8] | Potency [9] | Potency [10] | Potency [11] | Potency [13] | Potency [16] | Potency [14] | Potency [15]

CC(CC(C(N)=O)(c1ccccc1)c1ccccc1)N(C)C (stereo not drawn)
active: Potency [11] 6.17 µM
inactive: Potency [1] | Potency [2] | Potency [3] | Potency [4] | Potency [5] | Potency [6] | Potency [7] | Potency [8] | Potency [9] | Potency [10] | Potency [12] | Potency [13] | Potency [14] | Potency [15]

CC(=O)OC(c1ccccc1)C(Cl)(Cl)Cl (stereo not drawn)
inactive: Potency [1] | Potency [2] | Potency [3] | Potency [4] | Potency [5] | Potency [6] | Potency [7] | Potency [8] | Potency [9] | Potency [10] | Potency [11] | Potency [12] | Potency [16] | Potency [15]

C[C@H](N)[C@H](O)c1ccc(O)c(O)c1
active: Potency [9] 0.776 µM
inactive: Potency [1] | Potency [2] | Potency [3] | Potency [4] | Potency [5] | Potency [6] | max activation [17] -1.11% | outcome [18] | Potency [19] | Potency [7] | Potency [8] | Potency [10] | Potency [12] | Potency [13] | Potency [14] | Potency [15]

CN[C@@H](C)[C@H](O)c1ccccc1
inactive: Potency [1] | Potency [2] | Potency [3] | Potency [4] | Potency [5] | Potency [6] | max activation [17] -0.788% | outcome [18] | Potency [19] | Potency [7] | Potency [8] | Potency [9] | Potency [10] | Potency [12] | Potency [13] | Potency [16] | Potency [14] | Potency [15]

CC(C)(c1ccccc1)c1cc(-n2nc3ccccc3n2)c(O)c(C(C)(C)c2ccccc2)c1
inactive: Potency [1] | Potency [2] | Potency [3] | Potency [4] | Potency [5] | Potency [6] | Potency [7] | Potency [8] | Potency [9] | Potency [10] | Potency [11] | Potency [12] | Potency [13] | Potency [14] | Potency [15]

O=C1c2ccccc2C(=O)N1SC(Cl)(Cl)Cl
active: Potency [1] 39.8 µM and 17.2 µM | Potency [3] 4.27 µM and 5.45 µM | Potency [5] 24.3 µM | Potency [6] 6.03 µM | Potency [12] 78.5 µM and 20 µM | Potency [13] 24.8 µM and 11.2 µM | Potency [14] 24.2 µM and 38.9 µM
inactive: Potency [2] | Potency [4] | Potency [7] | Potency [8] | Potency [9] | Potency [10] | Potency [11] | Potency [15]

COC1=CC(=O)O[C@@H](/C=C/c2ccc3c(c2)OCO3)C1
inactive: Potency [1] | Potency [2] | Potency [3] | Potency [4] | Potency [5] | Potency [6] | Potency [7] | Potency [8] | Potency [9] | Potency [10] | Potency [14]
active: Potency [11] 34.1 µM | Potency [12] 8.56 µM | Potency [13] 2.71 µM | Potency [15] 4.81 µM

CC(C)[C@@H](C(=O)O[C@@H](C#N)c1cccc(Oc2ccccc2)c1)c1ccc(Cl)cc1
active: Potency [3] 27.7 µM | Potency [6] 5.53 µM and 9.69 µM | Potency [12] 9.07 µM and 31.7 µM | Potency [13] 7.21 µM and 12.6 µM
inactive: Potency [1] | Potency [2] | Potency [4] | Potency [5] | Potency [7] | Potency [8] | Potency [9] | Potency [10] | Potency [16] | Potency [14] | Potency [15]

CC(C)CCON=O
inactive: Potency [1] | Potency [2] | Potency [3] | Potency [4] | Potency [5] | Potency [6] | max activation [17] -3.41% | outcome [18] | Potency [19] | Potency [7] | Potency [8] | Potency [9] | Potency [10] | Potency [12] | Potency [13] | Potency [16] | Potency [14] | Potency [15]

CCCC1CCCCN1 (stereo not drawn)
inactive: Potency [1] | Potency [2] | Potency [3] | Potency [4] | Potency [5] | Potency [6] | max activation [17] -2.95% | outcome [18] | Potency [19] | Potency [7] | Potency [8] | Potency [9] | Potency [10] | Potency [12] | Potency [13] | Potency [16] | Potency [14] | Potency [15]

Cc1ccc2c(C)cccc2c1
inactive: Potency [1] | Potency [2] | Potency [3] | Potency [4] | Potency [5] | Potency [6] | Potency [7] | Potency [8] | Potency [9] | Potency [10] | Potency [11] | Potency [12] | Potency [13] | Potency [14] | Potency [15]

Reference: PubChem BioAssay (Tox21)
